Data as given in the supplement of paper PMC11732987, “Enantioselective OTUD7B fragment discovery through chemoproteomics screening and high-throughput optimisation” (Communications Chemistry, 2025).

Tests used:
Assay in all cases: log2 ratio of Biotin-Ahx-Ub-VS probe labelling (fragment/DMSO); higher = less target engagement (more negative = stronger competition), active = hit call of the paper (q ≤ 0.05, log2 ratio ≤ -1)
Conditions in all cases: compound concentration: 200 uM; treatment time: 3 h
[1] = biological target: T1, OTUD6B (UniProt Q8N6M0)
T1 sequence (whole entry): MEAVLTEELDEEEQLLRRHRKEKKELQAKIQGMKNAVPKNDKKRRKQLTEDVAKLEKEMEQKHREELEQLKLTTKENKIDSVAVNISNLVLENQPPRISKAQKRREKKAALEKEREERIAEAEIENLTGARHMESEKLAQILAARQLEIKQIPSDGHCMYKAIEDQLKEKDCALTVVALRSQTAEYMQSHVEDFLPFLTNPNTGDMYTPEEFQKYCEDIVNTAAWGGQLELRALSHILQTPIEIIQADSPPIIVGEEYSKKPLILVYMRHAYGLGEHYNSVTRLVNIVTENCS
Method in brief: (§1)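 Fragment (200 µM) or vehicle was incubated for 3 h with triplicate HEK293T lysate samples of 495 µg, which were then treated with Biotin-Ahx-Ub-VS at 0.5 µM final for 1 h. Labelled DUBs were enriched on NeutrAvidin, digested with LysC and trypsin, and analysed by diaPASEF LC-MS/MS. Values are average log2 fragment/vehicle ratios from an unpaired t-test on global-median-normalised Spectronaut label-free quantities, using proteins with ≥2 unique peptides.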

[2] = biological target: T2, OTUD7B (UniProt Q6GQQ9)
T2 sequence (whole entry): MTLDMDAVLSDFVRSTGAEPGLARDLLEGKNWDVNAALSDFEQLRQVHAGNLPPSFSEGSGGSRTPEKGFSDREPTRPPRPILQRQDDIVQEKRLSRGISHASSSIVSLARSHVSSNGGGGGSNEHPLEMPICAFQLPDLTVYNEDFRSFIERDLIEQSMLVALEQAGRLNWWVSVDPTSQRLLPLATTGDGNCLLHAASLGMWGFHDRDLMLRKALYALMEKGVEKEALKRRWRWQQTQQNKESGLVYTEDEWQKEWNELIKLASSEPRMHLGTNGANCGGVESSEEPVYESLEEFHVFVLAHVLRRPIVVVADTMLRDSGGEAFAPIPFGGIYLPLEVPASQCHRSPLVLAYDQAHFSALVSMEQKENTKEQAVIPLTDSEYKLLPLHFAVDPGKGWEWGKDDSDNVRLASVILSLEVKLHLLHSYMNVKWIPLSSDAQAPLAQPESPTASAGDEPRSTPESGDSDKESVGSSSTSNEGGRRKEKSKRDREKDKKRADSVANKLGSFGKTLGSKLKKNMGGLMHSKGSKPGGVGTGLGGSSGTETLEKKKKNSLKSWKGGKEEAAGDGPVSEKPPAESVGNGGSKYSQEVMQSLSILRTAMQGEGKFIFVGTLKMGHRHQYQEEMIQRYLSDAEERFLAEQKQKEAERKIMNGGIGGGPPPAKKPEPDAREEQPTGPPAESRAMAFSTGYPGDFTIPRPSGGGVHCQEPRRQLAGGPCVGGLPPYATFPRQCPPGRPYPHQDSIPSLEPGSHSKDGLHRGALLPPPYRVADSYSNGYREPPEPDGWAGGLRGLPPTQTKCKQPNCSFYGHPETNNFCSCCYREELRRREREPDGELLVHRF
Method in brief: as §1

[3] = biological target: PRPF8 (UniProt Q6P2Q9)
Method in brief: as §1

[4] = biological target: T3, PSMD7 (UniProt P51665)
T3 sequence (whole entry): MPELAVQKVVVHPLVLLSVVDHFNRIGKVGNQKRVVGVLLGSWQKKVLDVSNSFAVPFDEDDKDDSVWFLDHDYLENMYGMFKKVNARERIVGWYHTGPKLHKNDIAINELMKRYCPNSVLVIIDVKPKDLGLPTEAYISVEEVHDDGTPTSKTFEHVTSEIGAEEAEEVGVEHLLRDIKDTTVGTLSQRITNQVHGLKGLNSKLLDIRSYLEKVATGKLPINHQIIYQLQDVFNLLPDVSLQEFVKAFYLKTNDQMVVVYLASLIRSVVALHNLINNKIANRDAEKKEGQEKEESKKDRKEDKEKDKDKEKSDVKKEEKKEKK
Method in brief: as §1

[5] = biological target: UCHL1 (UniProt P09936)
UCHL1, sequence (P09936 whole entry, looked up): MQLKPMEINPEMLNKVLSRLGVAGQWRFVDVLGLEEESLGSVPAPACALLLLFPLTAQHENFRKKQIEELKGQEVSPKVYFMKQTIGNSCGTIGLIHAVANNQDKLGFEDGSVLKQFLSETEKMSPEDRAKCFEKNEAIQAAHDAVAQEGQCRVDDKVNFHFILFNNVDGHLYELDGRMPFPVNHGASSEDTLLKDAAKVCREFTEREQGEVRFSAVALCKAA
Method in brief: as §1

[6] = biological target: T4, UCHL3 (UniProt P15374)
T4 sequence (whole entry): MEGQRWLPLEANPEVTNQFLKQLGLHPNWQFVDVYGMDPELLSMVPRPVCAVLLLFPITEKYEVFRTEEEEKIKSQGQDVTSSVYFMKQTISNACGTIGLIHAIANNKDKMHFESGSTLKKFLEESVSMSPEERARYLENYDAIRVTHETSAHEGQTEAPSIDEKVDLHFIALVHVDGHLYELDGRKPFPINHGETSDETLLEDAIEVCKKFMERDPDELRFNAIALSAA
Method in brief: as §1

[7] = biological target: T5, UCHL5 (UniProt Q9Y5K5)
T5 sequence (whole entry): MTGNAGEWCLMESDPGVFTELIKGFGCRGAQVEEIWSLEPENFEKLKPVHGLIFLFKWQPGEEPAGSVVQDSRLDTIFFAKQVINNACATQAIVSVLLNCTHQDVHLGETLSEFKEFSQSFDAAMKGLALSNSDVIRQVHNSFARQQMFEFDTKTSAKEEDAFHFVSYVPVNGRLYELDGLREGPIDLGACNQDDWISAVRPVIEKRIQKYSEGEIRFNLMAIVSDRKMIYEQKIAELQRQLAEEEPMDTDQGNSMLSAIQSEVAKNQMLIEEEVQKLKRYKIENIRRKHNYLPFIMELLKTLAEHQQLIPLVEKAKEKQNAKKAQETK
Method in brief: as §1

[8] = biological target: USP10 (UniProt Q14694)
USP10, sequence (Q14694 whole entry): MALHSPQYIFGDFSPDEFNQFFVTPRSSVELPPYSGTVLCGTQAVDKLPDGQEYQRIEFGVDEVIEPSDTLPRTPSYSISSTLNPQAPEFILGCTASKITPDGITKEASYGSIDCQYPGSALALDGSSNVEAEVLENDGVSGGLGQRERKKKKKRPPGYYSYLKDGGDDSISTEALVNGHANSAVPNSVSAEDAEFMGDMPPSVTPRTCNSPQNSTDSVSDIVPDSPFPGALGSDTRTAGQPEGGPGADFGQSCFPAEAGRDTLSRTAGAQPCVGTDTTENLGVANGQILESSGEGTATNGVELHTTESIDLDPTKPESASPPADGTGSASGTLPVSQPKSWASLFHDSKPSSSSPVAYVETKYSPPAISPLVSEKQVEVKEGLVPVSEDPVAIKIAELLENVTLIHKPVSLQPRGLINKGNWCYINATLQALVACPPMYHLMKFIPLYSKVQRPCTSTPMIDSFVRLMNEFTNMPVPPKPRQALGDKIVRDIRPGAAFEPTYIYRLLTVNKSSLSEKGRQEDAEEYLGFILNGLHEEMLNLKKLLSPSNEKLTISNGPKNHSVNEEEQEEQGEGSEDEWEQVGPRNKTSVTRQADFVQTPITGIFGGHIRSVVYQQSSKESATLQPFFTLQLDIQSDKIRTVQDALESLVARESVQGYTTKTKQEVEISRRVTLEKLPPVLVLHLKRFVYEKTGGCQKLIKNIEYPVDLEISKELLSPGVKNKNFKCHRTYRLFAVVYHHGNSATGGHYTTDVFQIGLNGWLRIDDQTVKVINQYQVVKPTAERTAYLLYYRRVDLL
Method in brief: as §1

[9] = biological target: T6, USP15 (UniProt Q9Y4E8)
T6 sequence (whole entry): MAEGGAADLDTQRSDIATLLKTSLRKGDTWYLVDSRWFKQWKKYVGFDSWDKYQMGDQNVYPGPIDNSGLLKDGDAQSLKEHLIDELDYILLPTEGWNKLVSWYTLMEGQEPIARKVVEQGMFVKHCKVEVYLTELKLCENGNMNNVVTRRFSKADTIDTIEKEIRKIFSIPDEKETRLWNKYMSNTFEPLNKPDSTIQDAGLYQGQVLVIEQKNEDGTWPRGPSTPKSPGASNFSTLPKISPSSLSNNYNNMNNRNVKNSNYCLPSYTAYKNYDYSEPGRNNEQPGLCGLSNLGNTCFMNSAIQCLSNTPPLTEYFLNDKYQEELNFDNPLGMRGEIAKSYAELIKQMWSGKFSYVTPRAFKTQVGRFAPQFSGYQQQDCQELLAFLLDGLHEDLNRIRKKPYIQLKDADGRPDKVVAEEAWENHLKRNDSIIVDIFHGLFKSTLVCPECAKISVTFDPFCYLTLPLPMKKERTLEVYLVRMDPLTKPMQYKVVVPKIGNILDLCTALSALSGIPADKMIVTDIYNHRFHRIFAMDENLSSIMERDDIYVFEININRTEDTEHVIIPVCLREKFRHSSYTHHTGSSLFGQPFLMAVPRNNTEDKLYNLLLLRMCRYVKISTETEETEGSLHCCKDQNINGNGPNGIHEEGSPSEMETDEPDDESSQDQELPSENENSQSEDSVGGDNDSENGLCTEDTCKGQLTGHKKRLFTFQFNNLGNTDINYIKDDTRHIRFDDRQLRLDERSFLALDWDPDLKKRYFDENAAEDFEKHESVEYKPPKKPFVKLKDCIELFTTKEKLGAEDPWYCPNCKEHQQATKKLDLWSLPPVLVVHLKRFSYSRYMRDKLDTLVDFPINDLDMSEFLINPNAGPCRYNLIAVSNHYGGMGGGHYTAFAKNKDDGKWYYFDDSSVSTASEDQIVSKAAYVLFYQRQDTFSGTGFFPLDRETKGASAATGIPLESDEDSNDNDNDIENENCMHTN
Method in brief: as §1

[10] = biological target: USP16 (UniProt Q9Y5T5)
USP16, sequence (Q9Y5T5 whole entry, looked up): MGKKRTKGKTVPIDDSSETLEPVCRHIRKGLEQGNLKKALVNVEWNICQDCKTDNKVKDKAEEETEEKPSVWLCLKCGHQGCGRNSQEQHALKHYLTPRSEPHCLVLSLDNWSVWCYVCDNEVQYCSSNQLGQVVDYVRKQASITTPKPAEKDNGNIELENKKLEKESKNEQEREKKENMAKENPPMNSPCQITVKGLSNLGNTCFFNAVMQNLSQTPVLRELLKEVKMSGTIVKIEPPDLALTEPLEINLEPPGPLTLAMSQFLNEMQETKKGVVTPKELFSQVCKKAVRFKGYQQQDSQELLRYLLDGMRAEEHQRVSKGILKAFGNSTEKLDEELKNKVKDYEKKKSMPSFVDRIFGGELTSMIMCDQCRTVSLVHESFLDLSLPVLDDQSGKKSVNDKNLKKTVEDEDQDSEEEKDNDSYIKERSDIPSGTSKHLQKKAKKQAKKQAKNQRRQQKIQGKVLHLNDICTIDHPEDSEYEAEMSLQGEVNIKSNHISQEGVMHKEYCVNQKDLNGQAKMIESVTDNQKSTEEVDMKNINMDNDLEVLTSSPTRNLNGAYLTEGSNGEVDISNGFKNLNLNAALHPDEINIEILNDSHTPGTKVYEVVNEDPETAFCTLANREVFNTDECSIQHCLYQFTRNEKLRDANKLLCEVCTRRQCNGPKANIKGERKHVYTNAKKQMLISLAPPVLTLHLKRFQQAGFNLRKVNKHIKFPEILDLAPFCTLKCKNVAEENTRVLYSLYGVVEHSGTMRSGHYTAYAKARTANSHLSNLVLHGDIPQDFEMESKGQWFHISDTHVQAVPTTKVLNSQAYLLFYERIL
Method in brief: as §1

Measured: log2 ratio of Biotin-Ahx-Ub-VS probe labelling

O=C(CCl)N1CCOCCC1c1ccccc1 (stereo not given)
inactive: [1] -0.163 | [2] -0.354 | [3] -0.148 | [4] 0.00247 | [6] 0.325 | [7] -0.0371 | [8] -0.182 | [9] 0.0371 | [10] -0.424
active: [5] -1.93
